The campaign covered roughly 290,000 compounds. About 27,000 (9.3%) were called active. Rule as the data show it: active = inhibition mostly above about 28% (no sharp cut-off); inactive = mostly below about 43%. This excerpt belongs to a sample that is enriched for actives.
assay: A qHTS for Small Molecule Inhibitors of Shiga Toxin; conditions: Vero cells, Shiga toxin protein synthesis inhibition reporter; at 38.7 µM, hits give high values; also: 0% is about no effect

Row | SMILES | inhibition
1 | COC(=O)N/N=C/c1ccc(/C=N/NC(=O)OC)cc1 | -9.65% (inactive)
2 | COc1cc(Nc2nc3ccc(Cl)cc3n3cnnc23)cc(OC)c1OC | -9.44% (inactive)
3 | COc1ccc(/C=C/C(=O)c2ccc(OC)cc2O)cc1 | 42.2% (active)
4 | CN1CCN(/N=C/c2ccc(-c3ccc([N+](=O)[O-])cc3)o2)CC1 | 46.8% (active)
5 | CC(=O)c1ccc(NC(=O)c2cc(-c3cccs3)on2)cc1 | 35.3% (inactive)
6 | N#Cc1c(NC(=O)C2CC(Cl)=CCC2C(=O)O)sc2c1CCCCC2 (stereo not drawn) | 18.3% (inactive)
7 | O=C(c1cc2c(s1)CCC2)N1CCN(c2ccccc2)CC1 | 44.1% (inactive)
8 | COc1ccc(-c2nc(CCNC(=O)c3ccc(Br)o3)cs2)cc1 | 20.3% (active)
9 | Cc1c(NC(=O)CCCOc2ccccc2)cccc1[N+](=O)[O-] | 10.4% (inactive)
10 | Nc1ccc(S(=O)(=O)Nc2nccc(/C=C/c3ccc(Br)s3)n2)cc1 | 2.79% (inactive)
11 | CCN(Cc1ccncc1)C(=O)CCc1ccccc1 | -7.55% (inactive)
12 | COCCNC(=O)c1ccc2c(c1)ncn2-c1ccc(C)c(Cl)c1 | 19.9% (inactive)
13 | Oc1ccc(N=Cc2c(O)ccc3ccccc23)cc1 | 18.7% (inactive)
14 | CCC1CCCCN1C(=O)CSc1nc2c(c(=O)n1C)SC(C)C2 (stereo not drawn) | -5.97% (inactive)
15 | Cc1ccc(N(Cc2ccc(C(=O)Nc3ccccc3C(=O)NCc3ccco3)cc2)S(C)(=O)=O)cc1C | -16.6% (inactive)
16 | COc1ccc(NC(=O)c2cccc3c2C(=O)N(CC2CCCO2)C3)cc1OC (stereo not drawn) | 3.68% (inactive)
17 | O=C(NC1CCCCC1)C1CCC(CNS(=O)(=O)c2ccccc2)CC1 (stereo not drawn) | 2.14% (inactive)
18 | CCn1c(=O)c(=O)[nH]c2c(=O)oc3ccc(S(=O)(=O)Nc4ccc(OC)cc4)cc3c21 | -7.69% (inactive)
19 | CCOC(=O)c1c(NC(=O)CSc2nccc(=O)[nH]2)sc(C)c1C | -11.1% (inactive)
20 | COc1cc2c(cc1OC)C(c1cccc([N+](=O)[O-])c1)=NCC2 | -8.7% (inactive)
21 | O=[N+]([O-])c1cc([N+](=O)[O-])c(Oc2cc(F)cc(F)c2F)cc1NN1CCCCC1 | 1.85% (inactive)
22 | CCn1c(C)cc(=O)cc1-c1ccc(Cl)cc1 | -5.82% (inactive)
23 | CC(C)=CCN1CCN(CCCc2ccccc2)CC1CCO (stereo not drawn) | -4.24% (inactive)
24 | CCCCC(=O)Nc1c2c(nn1-c1ccc([N+](=O)[O-])cc1)CS(=O)(=O)C2 | 19.5% (inactive)

Row | SMILES | inhibition
25 | NS(=O)(=O)c1ccc2nc(NC(=O)CS(=O)(=O)c3ccc(F)cc3)sc2c1 | -4.57% (inactive)
26 | Clc1cc(NC2CCCCC2)ncn1 | -10.3% (inactive)
27 | N#Cc1cccc(CN2CCC(=O)N([C@H](CO)c3ccccc3)CC2)c1 | -4.45% (inactive)
28 | COC(=O)c1sccc1N/N=C(\C)c1ccc(F)c(Cl)c1 | -5.96% (inactive)
29 | CCN(CC)CCN1C(=O)C2C(C(=O)Nc3ccc(Br)cc3)C3C=CC2(O3)C1C(=O)NC1CCCCC1 (stereo not drawn) | -12% (inactive)
30 | COC(=O)c1ccc(S(=O)(=O)N2CCc3ccccc3C2)cc1 | -1.69% (inactive)
31 | NS(=O)(=O)c1cccc(NC(=O)CC23CC4CC(CC(Br)(C4)C2)C3)c1 | -9.01% (inactive)
32 | Cc1ccccc1CN1CCNC(=O)C1CC(=O)NCCC1=CCCCC1 (stereo not drawn) | -8.04% (inactive)
33 | COc1ccc(C(=O)NCCc2ccc(S(N)(=O)=O)cc2)cc1OC | 21% (inactive)
34 | CCN(CC)c1ccc(NC(=O)CCc2nnc3ccc(N4CCCCC4)nn23)c(C)c1 | -1.98% (inactive)
35 | c1n[nH]c(NCc2ccc3c(c2)OCO3)n1 | -23.7% (inactive)
36 | COc1ccc(N2CCN(S(=O)(=O)c3cc(Br)cnc3N)CC2)cc1 | -7.11% (inactive)
37 | CCOC(=O)c1c(NC(=O)C2CCN(S(=O)(=O)c3ccc(Cl)cc3)CC2)sc2c1CCCC2 | 45.1% (active)
38 | OC(CNC1CCCC1)COc1ccc(F)cc1 (stereo not drawn) | -14% (inactive)
39 | COc1ccc(CNC(=O)CN(c2ccc(OC)c(Cl)c2)S(=O)(=O)c2ccc(C)cc2)cc1 | 15.2% (inactive)
40 | CC(=O)N1CCN(CC(C)(C)NS(=O)(=O)c2ccc(C)cc2)CC1 | -4.99% (inactive)
41 | COc1cccc(NC(=O)NCc2ccc(F)cc2)c1 | 43.7% (active)
42 | O=C(Nc1cccnc1Cl)c1cc(-c2cccc(Cl)c2)on1 | -1.68% (inactive)
43 | CCc1ccc(CN(C)C(=O)C2CCC(=O)N(Cc3cccc(OC)c3)C2)nc1 (stereo not drawn) | 22.8% (inactive)
44 | CNC(=O)c1ccc2nc(NC(C)=O)sc2c1 | 45.1% (active)
45 | CCOc1ccc(NC(=O)C/C(C)=N/NC(=O)Cc2cccs2)cc1 | 2.74% (inactive)
46 | O=C(Nc1ccccc1Cl)Nc1cccc2cccnc12 | 40.9% (active)
47 | CCOC(=O)c1c(S(=O)(=O)Nc2ccc(CN3CCC(C)CC3)cc2)c(C)n(C)c1C | -3.73% (inactive)
48 | CC(CO)NCC12CC3CC(CC(C3)C1)C2 (stereo not drawn) | 2.32% (inactive)

Row | SMILES | inhibition
49 | c1ccc(CN=C2Nc3ccccc3CS2)nc1 | 59.8% (active)
50 | Cc1ccc(C(=O)N/C(=C\c2ccc(F)cc2)C(=O)NCCN2CCOCC2)cc1 | -6.91% (inactive)
51 | O=C(NCc1ccco1)c1cc2sccc2n1Cc1ccc(F)cc1 | 59.6% (inactive)
52 | CN1CCN(CCCCOc2cccc3ccccc23)CC1 | 29.7% (inactive)
53 | CC(C)C[C@@H](CO)N1CCN(Cc2ccc(O)cc2)CCC1=O | 7.05% (inactive)
54 | COc1ccc(N(CC(=O)Nc2cc(OC)cc(OC)c2)S(=O)(=O)c2c(C)n[nH]c2C)cc1 | 5.74% (inactive)
55 | COc1ccc(NC(=O)NCCN2CCN(c3ccc(C)cc3)CC2)c(Cl)c1 | -4.91% (inactive)
56 | NC(=O)c1ccccc1N=Cc1ccc2ccccc2c1 | 69.3% (inactive)
57 | CN(C)c1ccnc2sc3c(=O)n(Cc4ccccc4)cnc3c12 | -12.3% (inactive)
58 | C=CCc1cccc2cc(C(=O)OCC)c(=O)oc12 | 2.24% (inactive)
59 | COc1ccc(C)cc1N(CC(=O)N1CCCC1)S(=O)(=O)c1ccccc1 | 8.24% (inactive)
60 | O=C(CCCC(=O)N1CCN(c2cccc(Cl)c2)CC1)c1ccccc1 | 25.1% (active)
61 | C/C(=N\NC(=O)Cc1ccc(F)cc1)c1ccc(F)cc1 | 11.6% (inactive)
62 | COC(=O)CSc1nc(C2CC2)nc2ccccc12 | -5.63% (inactive)
63 | CC(C)(C)OC(=O)N/N=C/c1ccc(C(=O)O)cc1 | 51.6% (active)
64 | COCCNC(=O)c1ccc(S(=O)(=O)c2ccc(Cl)cc2)c(NC(C)=O)c1 | -11.4% (inactive)
65 | Cc1c(C(=O)NCC2CCCO2)sc2nc(-c3ccccc3)cn12 (stereo not drawn) | 93% (active)
66 | CCNS(=O)(=O)c1ccc(NC(=O)c2cncc(Br)c2)cc1 | -9.77% (inactive)
67 | Cn1c(Cc2cccs2)nnc1SCC(=O)Nc1ccccc1 | -7.01% (inactive)
68 | CC(C)Cc1cc(C(=O)NCCc2ccccc2)no1 | 87.5% (active)
69 | COc1ccccc1-c1nnc(NC(=O)c2cccc(N3C(=O)CCC3=O)c2)o1 | -10.7% (inactive)
70 | Cn1cc([N+](=O)[O-])c(C(=O)Nc2ccc3c(c2)OCCO3)n1 | 53.6% (active)
71 | COc1ccc(NC(=O)CCNC(=O)Cn2cnc3sc4c(c3c2=O)CCCC4)cc1OC | 7.2% (inactive)
72 | CCOc1ccc(C(CC(=O)O)NC(=O)Cc2ccccc2)cc1OC (stereo not drawn) | -3.82% (inactive)

Row | SMILES | inhibition
73 | CCN(CCCNC(=O)c1ccc2c(c1)NC(=O)CN2C)c1cccc(C)c1 | -5.92% (inactive)
74 | CC(=O)Nc1ccc(C(=O)Nc2nc(-c3cc(C)n(Cc4ccccc4)c3C)cs2)cc1 | -6.21% (inactive)
75 | Nc1c(-c2cccc(Cl)c2)cnn1-c1cccc([N+](=O)[O-])c1 | 48.6% (active)
76 | CCOc1ccc(NC(=O)Nc2ccc(N(C)C(C)=O)cc2)cc1 | 73.9% (active)
77 | Cc1ccc(C)c(N2CCN(C(=O)CCCn3c(=O)c4cccn4c4cccnc43)CC2)c1 | -8.84% (inactive)
78 | O=C(Nc1ccccc1C(F)(F)F)c1cc(-c2ccc(O)cc2)on1 | 54.9% (active)
79 | CCOC(=O)C1CCN(C(=O)Cn2nc(C)c3c(C)n(-c4ccccc4)nc3c2=O)CC1 | -6.47% (inactive)
80 | Cc1ccc(N(C(=O)c2snc(C(N)=O)c2N)C(C(=O)NCC2CCCO2)c2c[nH]c3ccccc23)cc1 (stereo not drawn) | 23.7% (inactive)
81 | N[C@@H](Cc1ccccc1)C(=O)N1CCC(C(=O)NCC(=O)Nc2ccc(F)cc2)CC1 | 9.91% (inactive)
82 | COc1ccc(NC(=O)C2CCN(S(=O)(=O)c3ccc4[nH]c(=O)oc4c3)CC2)c(OC)c1 | -2.15% (inactive)
83 | Cc1ccc(C(=O)CNc2ccc(F)cc2)cc1 | 45.5% (active)
84 | CC1CCN(S(=O)(=O)c2ccc3c(c2)n(C)c(=O)n3C)CC1 | -5.36% (inactive)
85 | COc1ccc(NC(=O)c2ccco2)cc1NC(=O)c1ccc(C#N)cc1F | -2.14% (inactive)
86 | CCNC(=O)COC(=O)CCNC(=O)c1cccc(C)c1 | 43.3% (inactive)
87 | O=C(/C=C/c1ccccc1)c1ccoc1 | 26% (inactive)
88 | Cc1cc(-c2nnc(SCC(=O)Nc3ccc(F)cc3)n2N)n[nH]1 | 12.4% (inactive)
89 | CC1(C)C2CCC1(CS(=O)(=O)NCCc1c[nH]c3ccccc13)C(=O)C2 (stereo not drawn) | 23.7% (inactive)
90 | COc1ccc(Cc2cc(-c3ccc(F)cc3)n[nH]c2=O)cc1 | 41.9% (active)
91 | COc1ccccc1CCCNC(=O)C1CCC(=O)N(CCN2CCOCC2)C1 (stereo not drawn) | -25.5% (inactive)
92 | CN1C(=O)/C(=C\c2cc(Br)cs2)c2ccccc21 | 76.4% (active)
93 | O=C(C1CC(=O)N(c2ccc(Br)cc2)C1)N1CCCC1 (stereo not drawn) | -22.5% (inactive)
